# Test results reported in PubChem BioAssay AID1159580 (chemical genetic matrix, 2015).
# In all, about 5,500 compounds went through this assay and about 2,000 (36%) were called active. Not shown: some 18% with an inconclusive outcome. The list shows a part of the results. A number with no mark means an inactive call. Cut-off read from the data, not from the text of the source: active = normalized growth mostly below about 0.91 (no sharp cut-off); inconclusive = no clear call, values can overlap the other calls; inactive = mostly above about 0.92.
# Assay: chemical genetic growth profiling, strain panel (AID 1159580);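 note: tested at 20 µM; growth read once vehicle control cultures reached saturation at 30 °C; 1 = growth at the plate median or of vehicle wells; lower values mean less growth of the strain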
# Details: S. cerevisiae deletion strains, growth OD
structure (smiles),measurement,setting,value
Cc1ccc(-n2cccc2)c(NS(=O)(=O)c2ccc(-c3ccno3)s2)c1,normalized growth,"locus YAR019C, strain CDC15, active compounds read low",0.94
same,normalized growth,"locus YBL105C, strain PKC1, active compounds read low",0.947
same,normalized growth,"locus YBR135W, strain CKS1, active compounds read low",0.944
same,normalized growth,"locus YBR136W, strain MEC1, active compounds read low",0.953
same,normalized growth,"locus YBR160W, strain CDC28, active compounds read low",0.938
same,normalized growth,"locus YDL017W, strain CDC7, active compounds read low",0.957
same,normalized growth,"locus YDL028C, strain MPS1, active compounds read low",0.933
same,normalized growth,"locus YDL101C, strain DUN1, active compounds read low",0.958
same,normalized growth,"locus YDL108W, strain KIN28, active compounds read low",0.937
same,normalized growth,"locus YDL132W, strain cdc53, active compounds read low",0.943
same,normalized growth,"locus YDL214C, strain PRR2, active compounds read low",0.899
same,normalized growth,"locus YDR052C, strain DBF4, active compounds read low",0.962
same,normalized growth,"locus YDR054C, strain cdc34, active compounds read low",0.941
same,normalized growth,"locus YDR226W, strain ADK1, active compounds read low",0.929
same,normalized growth,"locus YDR477W, strain SNF1, active compounds read low",0.894
same,normalized growth,"locus YER123W, strain YCK3, active compounds read low",0.868
same,normalized growth,"locus YER133W, strain GLC7, active compounds read low",0.902
same,normalized growth,"locus YFL009W, strain cdc4, active compounds read low",0.93
same,normalized growth,"locus YFL029C, strain CAK1, active compounds read low",0.936
same,normalized growth,"locus YFR003C, strain YPI1, active compounds read low",0.957
same,normalized growth,"locus YFR019W, strain FAB1, active compounds read low",0.976
same,normalized growth,"locus YFR028C, strain CDC14, active compounds read low",0.94
same,normalized growth,"locus YGR040W, strain KSS1, active compounds read low",0.914
same,normalized growth,"locus YGR052W, strain FMP48, active compounds read low",0.898
same,normalized growth,"locus YGR092W, strain DBF2, active compounds read low",0.76
same,normalized growth,"locus YHR030C, strain SLT2, active compounds read low",0.667 (active)
same,normalized growth,"locus YHR079C, strain IRE1, active compounds read low",0.847
same,normalized growth,"locus YHR082C, strain KSP1, active compounds read low",0.888
same,normalized growth,"locus YHR205W, strain SCH9, active compounds read low",0.862
same,normalized growth,"locus YIL147C, strain SLN1, active compounds read low",0.941
same,normalized growth,"locus YJL095W, strain BCK1, active compounds read low",0.816
same,normalized growth,"locus YJL128C, strain PBS2, active compounds read low",0.891
same,normalized growth,"locus YJL157C, strain FAR1, active compounds read low",0.921
same,normalized growth,"locus YJR016C, strain ILV3, active compounds read low",0.941
same,normalized growth,"locus YJR066W, strain TOR1 (second series), active compounds read low",0.889
same,normalized growth,"locus YJR066W, strain TOR1, active compounds read low",0.816
same,normalized growth,"locus YKL048C, strain ELM1, active compounds read low",0.924
same,normalized growth,"locus YKL067W, strain YNK1, active compounds read low",0.885
same,normalized growth,"locus YKL101W, strain HSL1, active compounds read low",0.894
same,normalized growth,"locus YKL193C, strain SDS22, active compounds read low",0.941
same,normalized growth,"locus YKL203C, strain TOR2, active compounds read low",0.979
same,normalized growth,"locus YLR113W, strain HOG1, active compounds read low",0.774 (active)
same,normalized growth,"locus YLR133W, strain CKI1, active compounds read low",0.923
same,normalized growth,"locus YLR403W, strain SFP1, active compounds read low",0.915
same,normalized growth,"locus YML070W, strain DAK1, active compounds read low",0.905
same,normalized growth,"locus YMR001C, strain CDC5, active compounds read low",0.947
same,normalized growth,"locus YMR205C, strain PFK2 (second series), active compounds read low",0.918
same,normalized growth,"locus YMR277W, strain FCP1, active compounds read low",0.93
same,normalized growth,"locus YNL006W, strain LST8, active compounds read low",0.965
same,normalized growth,"locus YNL020C, strain ARK1, active compounds read low",0.939
same,normalized growth,"locus YNL161W, strain CBK1, active compounds read low",0.953
same,normalized growth,"locus YNL183C, strain NPR1, active compounds read low",0.9
same,normalized growth,"locus YNL207W, strain RIO2, active compounds read low",0.939
same,normalized growth,"locus YNL222W, strain SSU72, active compounds read low",0.943
same,normalized growth,"locus YNL307C, strain MCK1 (second series), active compounds read low",0.9
same,normalized growth,"locus YOL078W, strain AVO1, active compounds read low",0.941
same,normalized growth,"locus YOL136C, strain PFK27, active compounds read low",0.906
same,normalized growth,"locus YOR061W, strain CKA2, active compounds read low",0.906
same,normalized growth,"locus YOR119C, strain RIO1, active compounds read low",0.923
same,normalized growth,"locus YOR231W, strain MKK1, active compounds read low",0.833
same,normalized growth,"locus YOR329C, strain SCD5, active compounds read low",0.952
same,normalized growth,"locus YPL031C, strain PHO85, active compounds read low",0.896
same,normalized growth,"locus YPL153C, strain RAD53, active compounds read low",0.872
same,normalized growth,"locus YPL204W, strain HRR25, active compounds read low",0.883
same,normalized growth,"locus YPL209C, strain IPL1, active compounds read low",0.953
same,normalized growth,"locus YPL256C, strain CLN2, active compounds read low",0.791 (active)
same,normalized growth,"locus YPR025C, strain CCL1, active compounds read low",0.95
same,normalized growth,"locus YPR106W, strain ISR1, active compounds read low",0.932
same,normalized growth,"locus YPR111W, strain DBF20, active compounds read low",0.926
same,normalized growth,"strain NNK1, active compounds read low",0.938
same,normalized growth,"strain TSCII, active compounds read low",0.942
